In all, about 59,000 compounds went through this assay and about 540 (0.92%) were called active. Not shown: some 33% with an inconclusive outcome. No stated cut-off is given here; in the data, active means max fluorescein-equivalent concentration above about 10 nM; inconclusive means between about 1.1 nM and that limit; inactive means weaker than that. What follows is part of a selection rich in actives, with near analogues and random picks from the rest.

55 compounds from PubChem BioAssay AID593 (National Center for Advancing Translational Sciences (NCATS), 2007) can be followed below.

The nature of the assay: qHTS Assay for Spectroscopic Profiling in Fluorescein Spectral Region. The conditions noted are these: Compound autofluorescence, 480/540 nm; max fluorescein-equivalent concentration: stronger effect = higher value; outcome: fluorescein-equivalent. The source says: NIH Molecular Libraries Screening Centers Network [MLSCN]
NIH Chemical Genomics Center [NCGC]
Occasionally, the artifactual effect may originate from the compound's own spectral or other biophysical properties which generally tend to track its assay concentration. Pre-screening/profiling the library with respect to the compounds' spectral properties should help one exclude false positives early on. While the most informative fluorescent profiling data set is obtained by performing a full excitation and emission scan of each well by using a monochromator-based plate reader, such an approach is practical only on a very limited scale as scanning each well requires long time. An alternative approach, applied here, is to perform plate reader scans using selected excitation and emission wavelength pairs to generate a multidimensional relational database that correlates compound concentration and the respective relative fluorescence intensity at a given wavelength set. A standard curve of fluorescein present on each plate as six-point concentration series, was used to compute a normalized fluorescence response, termed dye-equivalent concentration, for each compound at each concentration.
NCGC Assay Protocol Summary:
100 mM Tris buffer, pH 8.0
The wells in columns 1 through 4 of a Kalypsys polypropylene 1536-well compound plate were filled with standard solutions of fluorophore corresponding to the spectral region of interest. Solutions of Fluorescein were placed in the following wells: Q1, R1: 3 mM, Q2, R2: 300 uM, Q3, R3: 30 uM, Q4, R4: zero (DMSO), S1, T1: 3 uM, S2, T2: 900 nM, S3, T3: 300 nM, S4, T4: zero (DMSO).
Six uL of buffer were dispensed to 1536-well Greiner black plates. Compounds and dye standards (23 nL) were transferred via Kalypsys PinTool. The plates were incubated for 15 min at room temperature, and then read on ViewLux (Perkin-Elmer) High-throughput CCD imager using 480 nm and 540 nm excitation and emission filter set.
Keywords: NIH Roadmap, MLSCN, MLI, MLSMR, qHTS, NCGC, Fluorescein, Fluorescent Profiling.
(qHTS replaces the single test concentration by a dilution series.)
As to `Oc1ccc2ccccc2c1C=NCc1c(O)ccc2ccccc12`, the max fluorescein-equivalent concentration entry was “inactive”.
On to `O=C(c1ccncc1)N1CCC2(CCCN(C(c3ccccc3)c3ccccc3)C2)CC1`, for which the max fluorescein-equivalent concentration entry is “inactive”.
As to `COCCn1c(=O)c(C)nc2cnc(N(C)C)nc21`, the max fluorescein-equivalent concentration result is “inactive”.
In the case of `Cc1ccc(CC2CC(=O)N(c3ccc4c(c3)OCCO4)C2=O)cc1` (stereo not given), the max fluorescein-equivalent concentration result was “inactive”.
To `O=c1[nH]c(=O)c2nc3ccccc3nc2[nH]1` belongs 62 nM (active).
Take `COc1cc(OC)cc(C(=O)Nc2ccc(-c3nc4ccccc4o3)c(O)c2)c1`: the max fluorescein-equivalent concentration entry is “inactive”.
With `CCn1c(=N)c(S(=O)(=O)c2ccc(F)cc2)cc2c(=O)n3ccccc3nc21`, the max fluorescein-equivalent concentration was 29 nM (active).
To `COc1ccc2nc(NC3=NCN(CC4CCCO4)CN3)nc(C)c2c1` (stereo not given) belongs “inactive”; to `CCN(CC)c1ccc2oc(=O)c(C)nc2c1`, 140 nM (active); to `O=S(=O)(Nc1ccc2nc(-c3ccco3)[nH]c2c1)c1ccccc1`, “inactive”.
For `Cc1cc(C)cc(NC(=O)C2CCN(c3nc(C)cc(C)n3)CC2)c1` the value was “inactive”; for `COC(=O)c1ccc(NC(=O)CSc2nnc(-c3ccncc3)n2C)cc1`, “inactive”; for `COc1cccc(-c2nc(Nc3ccncc3)c3ccccc3n2)c1`, “inactive”.
In the case of `CC(=O)NS(=O)(=O)c1ccccc1`, the max fluorescein-equivalent concentration entry is “inactive”.
For `Cc1ccccc1C(=O)Nc1cccc(-c2nnc(SCC(=O)O)n2C)c1` the value was “inactive”; for `Cc1ccc(SCCN2C(=O)NC(C)(C)C2=O)cc1`, “inactive”.
To `Clc1ccc(C=Nc2ccc3c(c2)Cc2ccccc2-3)c(Cl)c1` belongs “inactive”.
On to `COCCCn1c2nc3ccccc3nc2c2c(=O)n(Cc3ccc(Cl)cc3)c(C)nc21`, for which the max fluorescein-equivalent concentration result was “inactive”.
On to `COc1ccc(-c2nc3cnc(Oc4ccccc4)nc3n(Cc3cccs3)c2=O)cc1`, for which the max fluorescein-equivalent concentration entry was “inactive”.
To `Cc1ccc(C)c(NC(=O)C2CC(=O)N(C(C)C)C2)c1` (stereo not given) belongs “inactive”.
To `Nc1ccc2c3c(cccc13)C(=O)NC2=O` belongs 2000 nM (active); to `CCOc1ccc(NS(=O)(=O)c2ccc(OCC(=O)NCCCOC)cc2)cc1`, “inactive”.
For `CC(=O)/C(=N\N=C(N)N)c1ccccc1` the value was “inactive”; for `CCOC(=O)c1cc2sccc2n1Cc1ccc(C#N)cc1`, “inactive”; for `Cc1cccc2cc(C#N)c(N3CCCC3)nc12`, “inactive”.
`COCCn1c(=O)c(CCc2ccccc2)nc2cnc(N3CCNCC3)nc21`: the max fluorescein-equivalent concentration entry was “inactive”.
For `CC[C@H](c1ccccc1)c1cc(C(C)(C)C)cc(C(C)(C)C)c1O` the value was “inactive”; for `C[C@@H]1CC[C@H]2[C@H](C)[C@H]3[C@H](C[C@H]4[C@@H]5CC=C6C[C@@H](O)CC[C@@]6(C)[C@@H]5C[C@@H](O)[C@]34C)N2C1`, “inactive”; for `CCOC(=O)N1CC=C2C(C#N)=C(N)C(C#N)(C#N)[C@H](c3cccs3)[C@H]2C1`, 12 nM (active).
To `CN1CCN(CC(=O)C23CC4CC(CC(C4)C2)C3)CC1` belongs “inactive”; to `O=c1[nH]nc(CSCc2ccccc2Cl)[nH]1`, “inactive”; to `CCn1c(COc2cccc(OC)c2)nnc1SCC(=O)N1CCOCC1`, “inactive”.
For `CCCOc1ccccc1-c1nc(SCCC(=O)O)n[nH]1` the value was “inactive”.
Consider `COc1ccc(C(=O)N(Cc2ccc(N(C)C)cc2)C2CCS(=O)(=O)C2)cc1` (stereo not given), for which the max fluorescein-equivalent concentration result is “inactive”.
As to `CN(c1ccccc1)c1ccc(/C=c2\s/c(=C(/C#N)C(=O)C(C)(C)C)n(Cc3ccco3)c2=O)cc1`, the max fluorescein-equivalent concentration is 34 nM (active).
For `Cc1csc(NC(=O)CN2CCCCCC2)n1` the value was “inactive”; for `CCOc1ccccc1Nc1nnc(SCC(=O)Nc2cc(C)on2)s1`, “inactive”; for `CCN(CC)C(=O)C1CCC(C)(C(=O)O)C1(C)C` (stereo not given), “inactive”.
To `CCOC(=O)c1sc(NC(=O)c2cc(S(=O)(=O)N3CCOCC3)ccc2C)nc1C` belongs “inactive”.
To `CCCCCCn1c(CN2CCCC(C)C2)nc2c1c(=O)n(C)c(=O)n2C` (stereo not given) belongs “inactive”; to `COCCn1c(=O)c(-c2cccc(F)c2)nc2cncnc21`, “inactive”.
With `CCCCCC(=O)Nc1ccc2oc(-c3ccncc3)nc2c1`, the max fluorescein-equivalent concentration entry is “inactive”.
Consider `CN(C)CCSS(=O)(=O)O`, for which the max fluorescein-equivalent concentration entry was “inactive”.
Turning to `O=C(O)[C@H](CCc1ccccn1)c1ccccc1`, the max fluorescein-equivalent concentration entry is “inactive”.
For `COCCn1c(=O)c(CCc2ccccc2)nc2cncnc21`, the max fluorescein-equivalent concentration result is “inactive”.
To `CCn1c(COc2ccc(OC)cc2)nnc1SCC(=O)Nc1cc(OC)ccc1OC` belongs “inactive”; to `CC(=O)N1CCN(c2ccc(NCc3ccc(C(C)C)cc3)cc2)CC1`, “inactive”; to `CC(Sc1nncs1)C(=O)NCc1ccc2c(c1)OCO2` (stereo not given), “inactive”.
`COC(=O)c1c(NC(=O)CSc2nc3c(c(=O)n(C)c(=O)n3C)n2C(C)C)sc(C)c1C`: the max fluorescein-equivalent concentration result is “inactive”.
For `COc1cccc(-c2cc(NCCc3c[nH]c4ccc(OC)cc34)ncn2)c1` the value was “inactive”.
To `O=C(c1cnccn1)N1CCC2(CCN(Cc3cc(C(F)(F)F)cc(C(F)(F)F)c3)CC2)CC1` belongs “inactive”; to `C[C@]1(O)CC[C@H]2[C@H]3CC=C4N5CCN=C5CC[C@@]4(C)[C@H]3CC[C@@]21C`, “inactive”.
As for `COc1ccc(OCC(=O)OCC(=O)Nc2ccc(S(=O)(=O)N3CCCCC3)cc2)cc1`, the max fluorescein-equivalent concentration result was “inactive”.
Take `O=C(Nc1ccc(S(=O)(=O)N2CCCCC2)cc1)c1cnccn1`: the max fluorescein-equivalent concentration result was “inactive”.
To `CCC1CCCCN1C(=O)Nc1cccc(NC(=O)N2CCCCC2CC)c1` (stereo not given) belongs “inactive”.
